Results reported in PubChem BioAssay (Tox21).
“And” between values parts separate entries of the source, which are not always exact repeats. Identical values can stand only once. Records with an inconclusive call do not appear. Where a call stands in place of a potency, no number is given. Where a structure was tested more than once in an assay, its records may differ in their call. The source made the active and inactive calls. Calls follow the shape of the dose curve; as a rule, active = well fitted cell-killing curve with a large enough effect in the repeat runs; inconclusive = weak or mixed curves; inactive = no such curve, though single readings can be large or run the other way.

assay: qHTS assay for identifying genotoxic compounds that show differential cytotoxicity against isogenic chicken DT40 cell lines with known DNA damage response pathways - Rad54/Ku70 mutant cell line (AID 743015); details: DT40 Rad54/Ku70 mutant viability, CellTiter-Glo, 40 h; series mostly up to 66.8 µM; also: nearly all actives have a fitted effect of over 60% in size
Potency is read from the fitted curve at half-maximal effect.

| SMILES | Potency |
| --- | --- |
| C=CC(=O)OCC1CC2CC1C1CCC(COC(=O)C=C)C21 (configuration not stated) | 19.3 µM (active) |
| O=C(Cn1ccnc1[N+](=O)[O-])NCCO | inactive |
| O=c1cc(-c2ccccc2)oc2cc(O)cc(O)c12 | 24.3 µM (active) |
| O=C1c2ccccc2C(=O)C1(O)O | 27.4 µM (active) |
| CCCCC(CC)CN (configuration not stated) | 55.5 µM (active) |
| CCCCCC[C@@H](O)C/C=C\CCCCCCCC(=O)O | inactive and 23.7 µM (active) and 48.6 µM (active) |
| CC1(CN2CCC(n3c(=O)[nH]c4ccccc43)CC2)OCc2ccccc2-n2cccc21 (configuration not stated) | 21.1 µM (active) |
| Cc1ccc(Cl)c(Nc2ccccc2C(=O)O)c1Cl | inactive |
| CCCCN1CCCC1C(=O)Nc1c(C)cc(C)cc1C (configuration not stated) | 29.8 µM (active) |
| CCOC(=O)/C=C/C(=O)OCC | inactive |
| COC(=O)C1=C(C)NC(C)=C(C(=O)O[C@@H]2CCCN(Cc3ccccc3)C2)[C@@H]1c1cccc([N+](=O)[O-])c1 | 13.3 µM (active) |
| CCC(=O)C1CC(C(C)C)CC=C1C (configuration not stated) | inactive |
| Cc1cc(O)ccc1O | inactive |
| O=[N+]([O-])c1cc(C2CCCCC2)c(O)c([N+](=O)[O-])c1 | 19.3 µM (active) |
| c1cc(N(CC2CO2)CC2CO2)ccc1Cc1ccc(N(CC2CO2)CC2CO2)cc1 (configuration not stated) | 1.93 µM (active) |
| C[C@]12CC[C@@H]3c4ccc(O)cc4CC[C@H]3[C@@H]1CC[C@@H]2OC(=O)CCC1CCCC1 | 11.9 µM (active) |
| C[C@@H]1CC(=O)NN=C1c1ccc(NN=C(C#N)C#N)cc1 | 21.1 µM (active) |

assay: qHTS assay to identify small molecule antagonists of the androgen receptor (AR) signaling pathway - cell viability counter screen (AID 743033; also: nearly all actives have a fitted effect of over 45% in size); details: AR-bla HEK293 viability, CellTiter-Glo luminescence, 16 h; series mostly up to 58.5 µM

| SMILES | Potency |
| --- | --- |
| O=C(Cn1ccnc1[N+](=O)[O-])NCCO | inactive |
| CCC1(CO)COCOC1 | inactive |
| O=c1cc(-c2ccccc2)oc2cc(O)cc(O)c12 | inactive |
| C1C[C@@H]2[C@H]3CC[C@H](C3)[C@@H]2C1 | inactive |
| CCCCC(CC)CN (configuration not stated) | 44.5 µM (active) |
| CCCCCCCCOc1ccc(C(=O)O)cc1 | inactive |
| Brc1cc2ccccc2c2ccccc12 | inactive |
| Cc1cc2c(OCC(CNC(C)(C)C)OC(=O)c3ccccc3)cccc2[nH]1 (configuration not stated) | inactive |
| CCCCCC[C@@H](O)C/C=C\CCCCCCCC(=O)O | inactive |
| CC1(CN2CCC(n3c(=O)[nH]c4ccccc43)CC2)OCc2ccccc2-n2cccc21 (configuration not stated) | inactive |
| CC(=O)N/N=C/c1ccc([N+](=O)[O-])o1 | inactive |
| Cc1ccc(Cl)c(Nc2ccccc2C(=O)O)c1Cl | inactive |
| CCOC(=O)c1ccccc1C(=C1C=C(Br)C(=O)C(Br)=C1)c1cc(Br)c(O)c(Br)c1 | inactive |
| CCCCCCCCC(CCCCCC)C(=O)O (configuration not stated) | inactive |
| CCCCN1CCCC1C(=O)Nc1c(C)cc(C)cc1C (configuration not stated) | inactive |
| CCOC(=O)/C=C/C(=O)OCC | inactive |
| O=C=Nc1ccc(Cl)c(Cl)c1 | inactive |
| CC(=O)NC1(c2cccc(F)c2)CCN(CC[C@@]2(c3ccc(Cl)c(Cl)c3)CN(c3ccccc3)C(=O)CO2)CC1 | 39 µM (active) |
| CCC(=O)C1CC(C(C)C)CC=C1C (configuration not stated) | inactive |
| Cc1cc(O)ccc1O | inactive |
| CCCCCCCCCCCCCCN(CCO)CCO | 43.6 µM (active) |
| COc1ccccc1NC(=O)c1cc2ccccc2cc1O | 13.8 µM (active) |
| c1cc(N(CC2CO2)CC2CO2)ccc1Cc1ccc(N(CC2CO2)CC2CO2)cc1 (configuration not stated) | 54.9 µM (active) |
| C/C=C/C=C/C=O | inactive |
| C[C@]12CC[C@@H]3c4ccc(O)cc4CC[C@H]3[C@@H]1CC[C@@H]2OC(=O)CCC1CCCC1 | inactive |
